Among the data in PubChem BioAssay AID1508600 (Functional Genomics Laboratory (NCATS/FGL), 2020) are z-score values, retold here.

The campaign covered roughly 53,000 sequences. About 3,700 (7%) were called active. Shown is part of a subset that was picked to be rich in actives. Values without a mark were called inactive.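 Rule for the calls: active = gene knockdowns whose robust z-score for IL-1 alpha signal is at least 2 or at most -2, so actives lie on both sides; inactive = the rest.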

The experiment in a line: Components of the Cytosolic LPS Sensing Pathway: Gene Identification via Genome-wide siRNA Screen.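 Note: robust z of the log signal after scaling to non-targeting control siRNA wells of the plate.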 The note with it: RAW264.7 macrophages, IL-1a HTRF, actives lie on both sides, screened at 100 nM (by protocol), cells primed 5 h with Pam3CSK4 first. The method in brief: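 RAW264.7; siRNA 100 nM final, RNAiMAX, 48h 37 degrees C; Pam3CSK4 5 h; LipidA + TransIT-TKO 24 h; IL-1a HTRF; CellTiter-Glo viability; robust z vs negative-control median.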
In the case of GGGACACUUUCACUUGUUCTT against Rmnd5a, the z-score is 0.159.
On to GACUAACCAGAUGAAAGUCTT against Vmn1r11, for which the z-score was -0.66.
Consider GCUUAAGAGAUUCAAAUUGTT against Olfr1317, for which the z-score is 0.036.
For the sequence GGGUACAUCUAACUUGAAUTT against Tnfrsf10b, the z-score is -0.411.
Regarding ACUGUAUGAAGAGGAAACATT against Krt87, the z-score was -2.14 (active).
As for CCAAGAGAUGCUAGCUAAUTT against Platr28, the z-score is -0.495.
Regarding GGUACUUGUACUAAUCGCUTT against Lpcat2, the z-score was 0.683.
Consider GGCUGUGGUGAAGACUUUCTT against Cd81, for which the z-score is -1.06.
As to GUCCCACUCAGGAGAAUUUTT against Lrrc61, the z-score was 0.917.
Regarding GGCCUCAAGAAUGUAACAGTT against Psmf1, the z-score was -1.07.
GCUACCUCUGACGACCAAGTT against Slc23a3: the z-score was 1.11.
Consider GCCACUACCGAUUUUCCCUTT against Lctl, for which the z-score is -2.29 (active).
For the sequence CGACCACACAGGGAUAUACTT against Sectm1a, the z-score is -0.169.
On to CGACAUAGCUUCUGUACUGTT against Spaca9, for which the z-score is -1.42.
The figure for CGCAGCCUUUACCUCCGAATT against Plekha8 is -1.12; for GCUAUAGGGACCUCUGUCATT against Cdh5 it is -2.72 (active); for GGGAAACUCGAGAUGUGCATT against Ankmy2 it is 0.944.
With GGCUAUCUCGUAUUCUGAUTT against Olfr985, the z-score is -1.62.
With “GCUUGACCUUUUUACUCCUTT against Siglece”, the z-score was 0.262.
The figure for GCUAGGUUGGAUAUAUAUGTT against Mypn is -0.0247; for CGAGAAACAGAGUAUCAAGTT against Utp23 it is 0.776; for GACACCACAGUCAAAUCUGTT against Agr2 it is -2.26 (active).
In the case of GCAACUUACUUGAUCUGAATT against Ap2b1, the z-score is -0.292.
As for CGGAAGAAGCCAGUUAAGATT against Apol9b, the z-score is 0.665.
Take GGGAGAUGAUUAGUUCAUUTT against Mad1l1: the z-score was 0.654.
GGUGAUUUGAACUGUGAAATT against Tmem126a: the z-score was -0.963.
Regarding GGUCAUUUGUUUUCAGGGATT against Tfdp2, the z-score was 3.07 (active).
As for CCGUGUUAGAGUUUUCGACTT against Top3b, the z-score is 1.2.
Regarding GGUGUUUGUGAAGGAGCAGTT against Fam117a, the z-score is 2.98 (active).
In the case of CGAGAAGAUAUUUAAAGAGTT against Myo10, the z-score was -0.045.
Consider GGACAAUAUCAGAAAGAGUTT against Purg, for which the z-score is 1.13.
In the case of GCACUUACCGGAUCCAUUGTT against Clk4, the z-score was -0.793.
The figure for GGAUACAAAUCAGGUUCUCTT against Kansl2 is 0.0399; for GGGAGAAUCUAACUAAGCCTT against Sirt7 it is 0.383.
Turning to CCAAAAGUCACGUUUCUCATT against Per2, the z-score was -2.09 (active).
In the case of CGACAACACAGUUAUUAUUTT against Pld1, the z-score was 0.338.
The figure for GGUGGAGGUCUGGUUUAAGTT against Gsc is -0.4.
Regarding GGUCAUGGUUAUUUUGUUATT against Plekhg2, the z-score was 0.929.
Take GGAUGUCUUUUUAAGGUUUTT against Eid1: the z-score was 0.987.
Take GGAGCUUGACAUUAAGGACTT against Erc2: the z-score is 0.809.
The figure for CCUGGCUGUAAUCACCAUCTT against Olfr1160 is 0.953; for GGAGAGCAGUGAUAACCAGTT against Cracd it is 2.06 (active).
For GCUGCUGAUAACAUCCGACTT against Golga5, the z-score is 0.554.
The figure for GGAAUAAGGAAGUUAUUGGTT against Olfr706 is -0.356.
As to GGACCUGUCUUCAUUGGAGTT against Ngb, the z-score is 0.981.
Take GGUUCUUCGAAGCAAUAGCTT against Sphkap: the z-score is -0.973.
For the sequence GGAUGAUGACAUUCACUUATT against Ntan1, the z-score was -0.619.
In the case of GGCUUUGUAGAAAAUUCAUTT against Polr2a, the z-score was -2.15 (active).
Consider GGCUGGGAAAAAAAAAGAATT against Ifi205, for which the z-score is 0.704.
The figure for GGCAGUAGCCUUGUCUGUCTT against Prrx2 is -1.42; for GGACACAGACACCAAACAATT against Kat2a it is -1.71.
Turning to GCUCUCAUUAGCAUUAUCGTT against Gria1, the z-score is 0.21.
The figure for GGAAAACCUACCGAAGUUATT against Irf3 is 2.79 (active); for GGAAGUCUCUAUCCUGAACTT against Prss50 it is -0.24; for “GCUGUUAUAACCUUGUUACTT against Rspry1” it is 1.19.
Consider GGAGUUGCCCUCAUCUUCATT against Casp6, for which the z-score is -1.59.
For the sequence GGACAAGAUGUUGAGUAUUTT against Plrg1, the z-score is -2.23 (active).
In the case of GGAGCAAUUAAAGGUGUCATT against Fpr-rs3, the z-score was -0.159.
Consider GGAAACCGAAUUCCAAGGGTT against Ddx25, for which the z-score was 1.78.
The figure for GGCACACUCACUCCUUUGATT against Mis18bp1 is 0.145; for GGAAUAUUCAGAAUCCCUCTT against Tnfaip8l3 it is -0.762; for CCAUUGAAUCAGUUGAAGUTT against Slc5a7 it is 1.21.
In the case of CCGAAUUGAAAUCACAAGCTT against Nup43, the z-score is -1.31.
On to GCCAACCAUCAGUUUAUACTT against Mboat1, for which the z-score was -0.31.
With GGCUGUAAAACUCUGGUUUTT against Vmn1r195, the z-score was 2.82 (active).
For the sequence CCACCCUUCUUCUAUCGAATT against Ybx2, the z-score was -1.11.
For the sequence GGAAAUCGAUAGUUUCUUCTT against Olfr1302, the z-score is -0.0687.
Consider GGAGUAACUAUUCCCAAUUTT against Herc1, for which the z-score was 1.41.
As for GGACAAUUCAGAGUGAUAGTT against Mog, the z-score was -2.21 (active).
Turning to GCUGUGACUCUACUGGAGGTT against Zfp397, the z-score is 0.746.
The figure for GGAAGCACGUUGGAAGGAUTT against Olfr845 is 0.461.
For the sequence GCCGGCCAGAAUAUACAUUTT against Fndc10, the z-score was 0.415.
Take GCAAUGUCGCCAAACGUAATT against Ikzf1: the z-score is 0.457.
Consider GGUCGAGGACAAAAAAAAATT against Dner, for which the z-score was -2.27 (active).
For GGAGUUUACGGCUAUUGACTT against Adap2, the z-score was -0.884.
As for CGGUAUUUCAUCCUGGAUATT against Plekha1, the z-score was 0.403.
Turning to GCCUCACUCAGCAAAAGGATT against Ttc9c, the z-score is -2.09 (active).
In the case of GCUGAAGUUUACUAUAACATT against Marco, the z-score was 0.565.
The figure for GCCUGUCCUGUGAUGACAUTT against Olfr406 is -1.96; for GCCAUAUGCUAUCAAGAUGTT against Pskh1 it is -0.715; for GCAUAAACUUUAGGCAUGGTT against Alg13 it is -0.123.
For GCAGCAUCGCGUAGAAACATT against Gar1, the z-score is -0.566.
The figure for GGAUCCAGAUACUCCCAAGTT against Camp is -1.08.
With CCCAGUACAGCCUUGUGGUTT against Med25, the z-score was -2.02 (active).
In the case of GACGCAAGCAGCAUUUUAUTT against R3hdm4, the z-score was -0.207.
As for GCAUUUCAGCAGAACAAUATT against Phldb1, the z-score is 0.5.
Consider GGCCUAGACAUACAUGAAATT against Bnip3l, for which the z-score was 2.93 (active).
Regarding GGAACAUCUACAUUGUGGCTT against Tspan14, the z-score is 0.402.
On to CGUGUGAAGCAGUUAUGAUTT against Pbx3, for which the z-score is 1.02.
As for GGACUGUACUAUGGCUCUCTT against Nt5m, the z-score was 0.135.
Turning to GGGCUUUGGAUGAACUGCATT against Cldn17, the z-score is -0.0702.
Turning to GGCAAACAUCUGUAUCUAUTT against Golph3, the z-score is -0.571.
GGUGUAGGCUGUCCAAUAATT against Rtel1: the z-score was 0.74.
As for GGUCUCUUUCAUGCUCGCATT against Agr3, the z-score was 3.06 (active).
Consider GGAAACAGGUCUGUCCCAATT against Ankle1, for which the z-score was -2.22 (active).
The figure for GCAAAUGUUGCCCAUCGUGTT against Ppp2r1b is 0.44.
Consider GGUGUCCACGGUGGUUUGATT against Pfn1, for which the z-score was -0.268.
Consider GAACCCUCAUGAGGGUUACTT against C1ql1, for which the z-score is 0.177.
On to GGGAGAAAUGCAAAUAUUUTT against Mbnl2, for which the z-score was -0.37.
Turning to GCUCCUGGUCUCAUUUACATT against Taf9b, the z-score was -0.386.
For GGUCUUUGCUACCAACCUGTT against Fignl1, the z-score was -2.15 (active).
The figure for GGACCUAAGCAGAAAACUGTT against Meis3 is 0.789; for CCUAUUGAUUGUAUAUCCATT against Emc2 it is -0.429.
For GGAAAACACACUUUUCUUUTT against Thap2, the z-score was -0.119.
On to GCUACUAUGUGCCUGUGACTT against Oc90, for which the z-score was -2.21 (active).
Take CCUUUUUGCUGAAUGUGGATT against Aard: the z-score is 0.798.
With CCCUAUGGACUGAGUUUGUTT against Olfr183, the z-score was -0.036.
On to CCAUAUUUUACCCAAAAGCTT against Prune1, for which the z-score was -1.04.
